In PubChem BioAssay (NCI) one finds growth inhibition data, which are given here for 35 compounds.

Each structure is given as a SMILES string. Where “and” joins values, the source holds several entries; their conditions need not be identical. Identical values can stand only once. About 79,000 compounds went through this panel and 15% of them were active in at least one assay; those are over-represented in the sample as a whole. More than one record can exist for a structure, and the calls need not agree. Calls of active or inactive are those of the source. Cut-off read from the data, not from the text of the source: active = growth inhibition above about 70%; inactive = the rest.

The nature of the first assay: NCI Yeast Anticancer Drug Screen. Data for the rad50 strain (AID 155).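 Note: 0% = growth of vehicle-only cultures of the same strain.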 The note with it: S. cerevisiae rad50 strain growth inhibition; at 33.0 µM; stronger effect = higher value. The method, boiled down:
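Genetically altered yeast (DNA repair pathway); compound treatment; growth inhibition vs vehicle ctrl.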
For the compound `c1cc(Nc2ccc3c(c2)OCO3)c2cc(C3CCCCC3)ccc2n1`, the growth inhibition is 5% (inactive).
In the case of `Cc1ccc2nc(N/N=C/c3ccc(C)s3)cc(C)c2c1`, the growth inhibition was 99% (active).
In the case of `COc1cc(NCCCCCNC(C)C)c2ncccc2c1Cl`, the growth inhibition was 7% (inactive).
Consider `COc1ccc2cc(CN3CCC(C4CCN(Cc5ccc6cc(OC)ccc6c5)CC4)CC3)ccc2c1`, for which the growth inhibition was 26% (inactive).
The same measure, in the same setting: the value for `CC(=O)O/N=C/c1c2ccccc2cc2ccccc12` was 20% (inactive); that for `CC[C@@]1(OC(=O)CN(C)C)C(=O)OCc2c1cc1n(c2=O)Cc2cc3ccccc3nc2-1` was 96% (active); that for `CC1(C)CC(=O)C(C(CC(c2ccccc2)c2cc3c(cc2O)OCO3)C2=C(O)CC(C)(C)CC2=O)=C(O)C1` (stereo unspecified) was 77% (active).
On the same count and under the same terms, the value for `CCCCCCC(CCl)c1sc(-c2csc(CCNC(=O)OC(C)(C)C)n2)nc1C(=O)OC` (stereo unspecified) was 24% (inactive); that for `CCOC(=O)C1=C(C)NC(C)=C(C(=O)OCC)C1c1cccc([N+](=O)[O-])c1` was 65% (inactive); that for `Cc1ccc2c(/C=C/c3ccc(N(C)C)cc3)ccnc2c1C` was 14% (inactive).
With `O=C1C(Br)=CC(Br)(Br)C=C1Br`, the growth inhibition is 95% (active).

The same assay, now with this note: S. cerevisiae rad50 strain growth inhibition; at 50.0 µM (retest, dose inferred, filed as 5.0); stronger effect = higher value.
For `CNC(=O)OCc1c(COC(=O)NC)c(C)n(-c2ccc(Cl)c(Cl)c2)c1C`, the growth inhibition is 97% (active).
Take `COc1ccc2nc(N/N=C/c3sccc3C)cc(C)c2c1`: the growth inhibition was 68% (inactive).
Turning to `CCCCCCCCCCCC[N+](C)(C)Cc1ccccc1` (tested in a mixture with another compound), the growth inhibition is 99% (active).
As to `CC(C)c1ccc(O)c(=O)cc1`, the growth inhibition is 42% (inactive) and 28% (inactive) and -1% (inactive).
The same measure, in the same setting: the value for `O=C(O)/C=C\C(=O)NNc1ccc(Br)cc1` was 97% (active); that for `S=c1[nH]nc(Cc2ccccc2)c(=S)[nH]1` was 55% (inactive).
`COc1ccc2nc3cccc([N+](=O)[O-])c3c(NCCCO)c2c1`: the growth inhibition was 98% (active).
On to `CCN(CC)CCSc1c2ccccc2nc2cc(NCC(=O)Nc3ccccc3-c3ccccc3NC(=O)CNc3ccc4c(SCCN(CC)CC)c5ccccc5nc4c3)ccc12`, for which the growth inhibition is 96% (active).
Regarding `Cc1ccc(N(C=O)c2c([N+](=O)[O-])cc([N+](=O)[O-])c3c2=[N+]([O-])CN=3)cc1`, the growth inhibition was 83% (active).
Same read-out and setting: the value for `Nc1ccccc1SSc1ccccc1N` was 99% (active) and -9% (inactive); that for `COc1ccc(C(=O)OCCc2ccccc2)cc1` was 23% (inactive).
Still for that read-out and setting: then `COc1ccc(C(=O)NCCN(C)C)c2nc3ccccc3cc12`, with 95% (active); and `NCC(O)CSCc1ccc(Cl)cc1` (stereo unspecified), with 5% (inactive).
Regarding `O=c1[nH]c(=O)n(CCCO)cc1F`, the growth inhibition was 44% (inactive).
Take `CCCCCCCCCCCC[N+](C)(C)C`: the growth inhibition is 98% (active) and 96% (active) and 99% (active).
On the same count and under the same terms, then `COc1ccc(/C(=N/O)c2ccccc2C2=Nc3ccccc3C(NCc3ccccc3)O2)cc1C` (stereo unspecified), with 95% (active); and `CCCC(=O)OC(OC(=O)CCC)c1ccc([N+](=O)[O-])o1`, with 34% (inactive).
Take `O=C(/C(=C/c1ccccc1)CBr)c1ccccc1`: the growth inhibition is 98% (active).
With `O=C(Cc1ccccc1F)NC1=C(Cl)C(=O)c2ccccc2C1=O`, the growth inhibition is 4% (inactive).
For `Cc1cccc(N2CCN(C(=O)/C(=C/c3ccccc3)NC(=O)c3ccccc3)CC2)c1`, the growth inhibition is 48% (inactive).
Take `OCC(O)C(O)C(O)C(O)c1nc2ccccc2[nH]1` (stereo unspecified): the growth inhibition is -1% (inactive) and -19% (inactive).
Still for that read-out and setting: then `c1cc(Nc2ccc3c(c2)OCO3)c2cc(C3CCCCC3)ccc2n1`, with 48% (inactive).
For `Cc1ccc2nc(N/N=C/c3ccc(C)s3)cc(C)c2c1`, the growth inhibition was 98% (active).
Regarding `COc1cc(NCCCCCNC(C)C)c2ncccc2c1Cl`, the growth inhibition is 12% (inactive).
For the compound `COc1cccc2c1C(=O)c1c(O)c3c(c(O)c1C2=O)CC(O)(C(=O)CO)CC3OC1CC(N)C(O)C(C)O1` (stereo unspecified), the growth inhibition is 13% (inactive) and 18% (inactive) and 91% (active).
The same measure, in the same setting: then `COc1ccc2cc(CN3CCC(C4CCN(Cc5ccc6cc(OC)ccc6c5)CC4)CC3)ccc2c1`, with 38% (inactive).
In the case of `CC(=O)O/N=C/c1c2ccccc2cc2ccccc12`, the growth inhibition is 90% (active).
Same read-out and setting: the value for `CC[C@@]1(OC(=O)CN(C)C)C(=O)OCc2c1cc1n(c2=O)Cc2cc3ccccc3nc2-1` was 97% (active); that for `CC1(C)CC(=O)C(C(CC(c2ccccc2)c2cc3c(cc2O)OCO3)C2=C(O)CC(C)(C)CC2=O)=C(O)C1` (stereo unspecified) was 96% (active); that for `CCCCCCC(CCl)c1sc(-c2csc(CCNC(=O)OC(C)(C)C)n2)nc1C(=O)OC` (stereo unspecified) was 11% (inactive).
In the case of `CCOC(=O)C1=C(C)NC(C)=C(C(=O)OCC)C1c1cccc([N+](=O)[O-])c1`, the growth inhibition is 80% (active).
As for `COc1nc(N)c(N=CC(OC(C)=O)C(OC(C)=O)C(COC(C)=O)OC(C)=O)c(=O)n1C` (stereo unspecified), the growth inhibition is -9% (inactive) and -4% (inactive) and -19% (inactive).
On to `Cc1ccc2c(/C=C/c3ccc(N(C)C)cc3)ccnc2c1C`, for which the growth inhibition is 35% (inactive).
With `Cc1cc(SC#N)ccc1O`, the growth inhibition was 91% (active).
Same read-out and setting: then `O=C1C(Br)=CC(Br)(Br)C=C1Br`, with 99% (active).
